Activity calls are given as the source filed them. The calls were made as follows: active = hit-call score of the fitted dose curve at least 0.9, where 1 is the maximum; inactive = score below 0.9.
How the values were obtained:
[1] = target: Bile acid receptor (Homo sapiens) (UniProt Q96RI1); test: ATG_IR1_CIS: Attagene CIS-FACTORIAL HepG2 Assay for human Nuclear Receptor Subfamily 1 Group H Member 4 (NR1H4), IR1 submotif (AID 2282946); settings: IR1 reporter transcription, actives raise or lower the signal
Procedure, shortened: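 HepG2 cells transiently transfected with multiple cis-promoter-driven reporter units to measure endogenous transcription factor activity; 24 h exposure. Reporter mRNA read by RT-PCR, FAM labelling, HpaI digestion and capillary electrophoresis. Bidirectional fit versus DMSO.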

[2] = ATG_ISRE_CIS: Attagene CIS-FACTORIAL HepG2 Assay for human Interferon Regulatory Factor 1 (IRF1) binding to an Interferon-Stimulated Response Element (ISRE) (AID 2282948); settings: HepG2 ISRE cis-reporter (Attagene), mRNA transcription readout; actives raise or lower the signal
Procedure, shortened: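 Quantitation relies on labelled RT-PCR fragments separated by capillary electrophoresis. Human HepG2 cells bearing cis-promoter reporter constructs were treated 24 h; DMSO served as baseline for bidirectional fitting.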

[3] = ATG_M_32_CIS: Attagene CIS-FACTORIAL HepG2 Assay for M32 Transcription Factor (Internal Marker) (AID 2282949); settings: HepG2 Attagene cis-factorial M32 reporter, mRNA; actives raise or lower the signal;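 also: background control marker of the multiplexed CIS panel rather than a real target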
Procedure, shortened: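 Internal background marker read-out: RT-PCR/capillary electrophoresis fluorescence of reporter transcripts from transiently transfected HepG2 cells after 24 h chemical exposure. Activity fitted bidirectionally relative to DMSO negative control.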

[4] = ATG_M_06_CIS: Attagene CIS-FACTORIAL HepG2 Assay for M06 Transcription Factor (Internal Marker) (AID 2282950); settings: HepG2 Attagene CIS-FACTORIAL M06 internal marker reporter; actives raise or lower the signal
Procedure, shortened: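 Fluorescence-labelled RT-PCR products from cis-promoter reporter units, cut with HpaI and resolved by capillary electrophoresis, give the signal. Cells are human HepG2, dosed for 24 h. Serves as background control, fitted relative to DMSO.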

[5] = target: Hypoxia-inducible factor 1-alpha (Homo sapiens) (UniProt Q16665); test: ATG_HIF1a_CIS: Attagene CIS-FACTORIAL HepG2 Assay for human Hypoxia Inducible Factor 1 (HIF1A) (AID 2282951); settings: HepG2 Attagene cis-factorial HIF1a reporter transcription; actives raise or lower the signal
Procedure, shortened: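 Measures endogenous transcription-factor activity through cis-regulated reporter mRNA in HepG2. Cells dosed 24 h; transcripts quantified by RT-PCR with 6-FAM-labelled products separated by capillary electrophoresis; DMSO serves as negative control.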

[6] = target: Hepatocyte nuclear factor 6 (Homo sapiens) (UniProt Q9UBC0); test: ATG_HNF6_CIS: Attagene CIS-FACTORIAL HepG2 Assay for human Hepatocyte Nuclear Factor 6 (HNF6) (AID 2282952); settings: HepG2 Attagene cis-factorial HNF6 reporter transcription; actives raise or lower the signal
Procedure, shortened: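 Transiently transfected HepG2 cells expressing cis-regulated reporter transcription units were exposed to chemical for 24 h in a 24-well format. Reporter transcript abundance was determined by fluorescence capillary electrophoresis.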

[7] = target: Heat shock factor protein 1 (Homo sapiens) (UniProt Q00613); test: ATG_HSE_CIS: Attagene CIS-FACTORIAL HepG2 Assay for human Heat Shock Transcription Factor 1 (HSE) (AID 2282953); settings: HepG2 HSE cis-reporter, Attagene RNA transcription; actives raise or lower the signal
Procedure, shortened: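 After a 24 h incubation with test chemical, transfected HepG2 cells were harvested for RNA; reporter transcripts were measured by RT-PCR and capillary electrophoresis. Values reflect gain or loss of signal relative to DMSO.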

[8] = ATG_MRE_CIS: Attagene CIS-FACTORIAL HepG2 Assay for human Metal Responsive Element (MRE) (AID 2282954); settings: HepG2 MRE cis-reporter transcription, Attagene multiplex; actives raise or lower the signal
Procedure, shortened: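 Fluorescent reporter fragments separated by capillary electrophoresis give mRNA induction for the MRE unit after 24 h treatment of transfected HepG2 cells. Endogenous transcription-factor activity is read; DMSO serves as negative control and baseline.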

[9] = ATG_PBREM_CIS: Attagene CIS-FACTORIAL HepG2 Assay for human Phenobarbital-responsive Enhancer Module (PBREM) (AID 2282955); settings: HepG2 PBREM cis-reporter, Attagene multiplexed transcription; actives raise or lower the signal
Procedure, shortened: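 Fluorescence of labelled reporter cDNA fragments, resolved by capillary electrophoresis, gives mRNA induction in transfected HepG2 cells treated for 24 h; DMSO serves as negative control and baseline.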

[10] = target: Paired box protein Pax-6 (Homo sapiens) (UniProt P26367); test: ATG_Pax6_CIS: Attagene CIS-FACTORIAL HepG2 Assay for human Paired Box 6 (PAX6) (AID 2282956); settings: HepG2 CIS-FACTORIAL PAX6 reporter transcription, RNA readout; actives raise or lower the signal
Procedure, shortened: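 After twenty-four hours of chemical exposure, transfected HepG2 cells are harvested for RNA. Cis-promoter reporter transcripts are amplified, fluorescently labelled and sized by capillary electrophoresis, with gain and loss of signal scored against DMSO.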

[11] = ATG_RORE_CIS: Attagene CIS-FACTORIAL HepG2 Assay for human RAR-related Orphan Receptor Element (RORE) (AID 2282959); settings: HepG2 Attagene cis-factorial RORE reporter, mRNA; actives raise or lower the signal
Procedure, shortened: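 Cells were HepG2 carrying transfected cis-regulated reporter constructs, dosed for 24 hours. Total RNA was reverse-transcribed and reporter cDNA amplified, fluorescently labeled and sized by capillary electrophoresis. Activity was fitted bidirectionally relative to DMSO.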

[12] = ATG_Sox_CIS: Attagene CIS-FACTORIAL HepG2 Assay for human SRY-box transcription factor (SOX) (AID 2282960); settings: HepG2 Attagene cis-factorial SOX reporter, mRNA; actives raise or lower the signal
Procedure, shortened: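 Transient MRTU transfection of HepG2; 24 h compound incubation; TriZol RNA, oligo(dT) RT, PCR, 6-FAM primer extension, HpaI cut, CE. Bidirectional fit, DMSO = baseline.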

[13] = target: Transcription factor Sp1 (Homo sapiens) (UniProt P08047); test: ATG_Sp1_CIS: Attagene CIS-FACTORIAL HepG2 Assay for human Specificity Protein 1 (Sp1) (AID 2282961); settings: HepG2 Sp1 cis-reporter transcription, actives raise or lower the signal
Procedure, shortened: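 Endogenous Sp1 activity was gauged in human liver HepG2 cells bearing transfected reporter units under a cis-regulating promoter. After 24 h dosing, reporter mRNA was quantified by RT-PCR with capillary electrophoresis, and activity fitted bidirectionally versus DMSO.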

[14] = ATG_SREBP_CIS: Attagene CIS-FACTORIAL HepG2 Assay for human Sterol Regulatory Element Binding (SREBP) (AID 2282962); settings: HepG2 Attagene cis-factorial SREBP reporter, mRNA; actives raise or lower the signal
Procedure, shortened: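 Twenty-four hours after chemical dosing of transfected HepG2 cultures, reporter RNA was converted to cDNA, amplified, end-labelled with 6-FAM and resolved by capillary electrophoresis. Responses were fitted relative to DMSO.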

[15] = target: Signal transducer and activator of transcription 3 (Homo sapiens) (UniProt P40763); test: ATG_STAT3_CIS: Attagene CIS-FACTORIAL HepG2 Assay for human Signal Transducer and Activator of Transcription 3 (STAT3) (AID 2282963); settings: HepG2, Attagene cis-factorial STAT3 reporter transcription; actives raise or lower the signal
Procedure, shortened: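 Values derive from bidirectional fits relative to DMSO of reporter mRNA levels, measured by RT-PCR with capillary electrophoresis, in HepG2 cells carrying transiently transfected cis-regulated reporter units and exposed 24 h.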

[16] = ATG_TCF_b_cat_CIS: Attagene CIS-FACTORIAL HepG2 Assay for human T-Cell-Factor with beta-catenin (TCF/b-cat) (AID 2282965); settings: HepG2 TCF/beta-catenin cis-reporter transcription, actives raise or lower the signal
Procedure, shortened: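 HepG2, transient MRTU transfection, cis-element-driven reporters (endogenous TFs). 24 h compound exposure. Readout: reporter mRNA by RT-PCR + 6-FAM primer extension, HpaI digest, capillary electrophoresis. Gain/loss fit vs DMSO baseline.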

[17] = ATG_PXRE_CIS: Attagene CIS-FACTORIAL HepG2 Assay for human Pregnane X Receptor Element (PXRE) (AID 2282957); settings: HepG2 Attagene CIS-FACTORIAL PXRE reporter, mRNA; actives raise or lower the signal
Procedure, shortened: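 Cis-element reporter mRNA in human hepatoma HepG2 cells is measured 24 h post-dosing by RT-PCR, primer-extension labeling and capillary electrophoresis; gain or loss of signal is fitted relative to DMSO.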

[18] = ATG_PPRE_CIS: Attagene CIS-FACTORIAL HepG2 Assay for human Peroxisome Proliferator-activated Response Element (PPRE) (AID 2282958); settings: HepG2 PPRE cis-element reporter, Attagene transcription factor profiling; actives raise or lower the signal
Procedure, shortened: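 Cells are first transfected transiently with the multiplexed reporter library, then dosed for 24 h. Total RNA is reverse-transcribed, amplified, fluorescently end-labeled and HpaI-cut before capillary electrophoresis; activity is fitted bidirectionally against DMSO controls.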

[19] = ATG_TA_CIS: Attagene CIS-FACTORIAL HepG2 Assay for human TA Basal Promoter (AID 2282964); settings: HepG2 Attagene CIS-factorial TA basal promoter reporter; actives raise or lower the signal
Procedure, shortened: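 Multiplexed mRNA reporter assay, HepG2, 24 h. Reporter cDNA amplified, 6-FAM primer-extended, HpaI-cut, CE-sized; DMSO = negative control and baseline.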

Measured: AC50

Chain of Bile acid receptor (Homo sapiens) (Q96RI1 whole entry, looked up): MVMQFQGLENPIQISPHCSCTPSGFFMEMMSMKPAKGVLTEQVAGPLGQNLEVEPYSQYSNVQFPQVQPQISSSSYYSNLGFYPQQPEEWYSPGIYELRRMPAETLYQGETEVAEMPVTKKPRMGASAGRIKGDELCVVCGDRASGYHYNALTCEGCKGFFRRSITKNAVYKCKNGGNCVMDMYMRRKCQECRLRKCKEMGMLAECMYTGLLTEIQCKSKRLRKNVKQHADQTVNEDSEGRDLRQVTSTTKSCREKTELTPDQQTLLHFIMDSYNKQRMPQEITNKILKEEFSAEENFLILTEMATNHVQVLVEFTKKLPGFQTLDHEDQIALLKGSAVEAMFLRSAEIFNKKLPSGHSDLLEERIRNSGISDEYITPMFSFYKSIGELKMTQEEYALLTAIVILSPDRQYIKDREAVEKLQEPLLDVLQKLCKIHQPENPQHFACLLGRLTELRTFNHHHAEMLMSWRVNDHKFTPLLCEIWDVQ
Chain of Hypoxia-inducible factor 1-alpha (Homo sapiens) (Q16665 whole entry, looked up): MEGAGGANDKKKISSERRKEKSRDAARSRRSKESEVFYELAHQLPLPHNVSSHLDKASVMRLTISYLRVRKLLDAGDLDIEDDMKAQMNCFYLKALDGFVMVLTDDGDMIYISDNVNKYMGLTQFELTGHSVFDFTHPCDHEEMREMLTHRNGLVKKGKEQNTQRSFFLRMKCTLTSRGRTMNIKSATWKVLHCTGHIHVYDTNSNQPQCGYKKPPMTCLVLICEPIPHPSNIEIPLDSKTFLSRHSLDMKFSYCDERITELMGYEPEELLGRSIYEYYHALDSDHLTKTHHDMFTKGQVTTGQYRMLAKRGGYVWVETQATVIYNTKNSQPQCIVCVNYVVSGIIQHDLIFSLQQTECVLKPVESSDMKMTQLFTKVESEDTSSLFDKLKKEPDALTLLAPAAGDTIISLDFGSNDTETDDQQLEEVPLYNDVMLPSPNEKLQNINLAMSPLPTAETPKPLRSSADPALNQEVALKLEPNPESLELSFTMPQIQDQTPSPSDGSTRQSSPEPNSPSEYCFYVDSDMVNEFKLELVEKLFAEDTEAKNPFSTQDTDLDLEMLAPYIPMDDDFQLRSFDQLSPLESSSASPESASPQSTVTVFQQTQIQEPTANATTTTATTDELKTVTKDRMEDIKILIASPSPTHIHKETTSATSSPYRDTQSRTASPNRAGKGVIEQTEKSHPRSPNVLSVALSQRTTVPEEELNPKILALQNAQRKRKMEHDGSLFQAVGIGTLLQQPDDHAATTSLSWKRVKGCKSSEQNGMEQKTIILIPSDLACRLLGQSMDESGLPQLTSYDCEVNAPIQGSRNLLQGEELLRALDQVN
Chain of Signal transducer and activator of transcription 3 (Homo sapiens) (P40763 whole entry, looked up): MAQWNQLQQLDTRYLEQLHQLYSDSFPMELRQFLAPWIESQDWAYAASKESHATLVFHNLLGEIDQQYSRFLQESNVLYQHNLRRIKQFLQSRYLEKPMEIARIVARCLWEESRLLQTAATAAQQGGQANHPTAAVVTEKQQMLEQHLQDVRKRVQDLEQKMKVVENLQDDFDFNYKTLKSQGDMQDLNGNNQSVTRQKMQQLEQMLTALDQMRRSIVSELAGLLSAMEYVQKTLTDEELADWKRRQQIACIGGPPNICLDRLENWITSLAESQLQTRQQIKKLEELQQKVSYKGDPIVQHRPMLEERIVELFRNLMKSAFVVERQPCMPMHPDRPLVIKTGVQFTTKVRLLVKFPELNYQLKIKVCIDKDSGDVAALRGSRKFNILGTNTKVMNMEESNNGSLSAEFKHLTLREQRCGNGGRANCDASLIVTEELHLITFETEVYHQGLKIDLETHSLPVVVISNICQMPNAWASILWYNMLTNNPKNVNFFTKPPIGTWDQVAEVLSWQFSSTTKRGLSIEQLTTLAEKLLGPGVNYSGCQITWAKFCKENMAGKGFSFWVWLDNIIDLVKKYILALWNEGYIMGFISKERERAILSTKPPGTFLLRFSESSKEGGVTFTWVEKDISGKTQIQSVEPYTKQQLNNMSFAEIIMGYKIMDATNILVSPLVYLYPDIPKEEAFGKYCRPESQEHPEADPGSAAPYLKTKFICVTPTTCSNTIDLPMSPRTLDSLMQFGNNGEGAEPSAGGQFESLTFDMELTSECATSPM
Chain of Transcription factor Sp1 (Homo sapiens) (P08047 whole entry, looked up): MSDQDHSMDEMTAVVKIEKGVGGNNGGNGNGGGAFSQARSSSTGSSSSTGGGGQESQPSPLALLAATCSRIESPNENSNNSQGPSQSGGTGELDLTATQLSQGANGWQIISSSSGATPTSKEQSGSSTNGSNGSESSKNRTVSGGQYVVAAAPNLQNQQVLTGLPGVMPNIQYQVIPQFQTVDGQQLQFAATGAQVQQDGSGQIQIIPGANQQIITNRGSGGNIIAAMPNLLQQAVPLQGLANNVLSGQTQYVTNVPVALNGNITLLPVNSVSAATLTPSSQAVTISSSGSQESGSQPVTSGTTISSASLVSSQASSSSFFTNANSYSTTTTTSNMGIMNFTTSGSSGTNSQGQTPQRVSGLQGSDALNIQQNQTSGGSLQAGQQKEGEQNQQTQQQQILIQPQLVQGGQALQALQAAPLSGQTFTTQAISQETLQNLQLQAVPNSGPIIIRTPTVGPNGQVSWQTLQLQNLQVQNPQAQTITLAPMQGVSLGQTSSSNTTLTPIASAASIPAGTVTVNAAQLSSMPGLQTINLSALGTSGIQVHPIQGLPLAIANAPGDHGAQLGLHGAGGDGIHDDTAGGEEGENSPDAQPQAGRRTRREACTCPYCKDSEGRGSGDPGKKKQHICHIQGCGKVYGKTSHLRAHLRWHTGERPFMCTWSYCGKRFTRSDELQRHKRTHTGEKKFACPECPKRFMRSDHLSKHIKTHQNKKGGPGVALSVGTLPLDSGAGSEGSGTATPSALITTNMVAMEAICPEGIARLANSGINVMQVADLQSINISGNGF
Chain of Hepatocyte nuclear factor 6 (Homo sapiens) (Q9UBC0 whole entry, looked up): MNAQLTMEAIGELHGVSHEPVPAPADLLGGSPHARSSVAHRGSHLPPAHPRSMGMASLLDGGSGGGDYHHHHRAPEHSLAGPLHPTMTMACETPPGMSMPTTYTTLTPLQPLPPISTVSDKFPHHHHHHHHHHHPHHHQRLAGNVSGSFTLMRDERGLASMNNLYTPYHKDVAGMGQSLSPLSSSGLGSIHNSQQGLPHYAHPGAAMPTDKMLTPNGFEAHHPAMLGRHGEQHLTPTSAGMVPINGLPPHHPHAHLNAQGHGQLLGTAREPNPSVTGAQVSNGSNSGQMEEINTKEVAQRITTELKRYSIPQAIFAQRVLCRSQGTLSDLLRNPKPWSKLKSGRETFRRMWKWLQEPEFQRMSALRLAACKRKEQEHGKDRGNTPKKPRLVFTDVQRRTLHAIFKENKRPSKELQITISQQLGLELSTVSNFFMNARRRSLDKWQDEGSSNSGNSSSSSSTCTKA
Chain of Paired box protein Pax-6 (Homo sapiens) (P26367 whole entry, looked up): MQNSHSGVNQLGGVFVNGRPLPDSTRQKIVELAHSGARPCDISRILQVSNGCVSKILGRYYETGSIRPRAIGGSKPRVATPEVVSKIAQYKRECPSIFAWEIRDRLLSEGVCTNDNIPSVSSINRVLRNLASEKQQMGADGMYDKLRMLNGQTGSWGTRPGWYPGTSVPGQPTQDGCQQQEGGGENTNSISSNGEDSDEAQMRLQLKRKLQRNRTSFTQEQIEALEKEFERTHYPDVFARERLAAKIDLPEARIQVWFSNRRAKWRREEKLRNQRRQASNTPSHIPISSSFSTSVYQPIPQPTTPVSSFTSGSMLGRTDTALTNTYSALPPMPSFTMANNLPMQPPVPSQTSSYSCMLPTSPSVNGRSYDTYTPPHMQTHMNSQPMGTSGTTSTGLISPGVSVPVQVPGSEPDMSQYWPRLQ
Chain of Heat shock factor protein 1 (Homo sapiens) (Q00613 whole entry, looked up): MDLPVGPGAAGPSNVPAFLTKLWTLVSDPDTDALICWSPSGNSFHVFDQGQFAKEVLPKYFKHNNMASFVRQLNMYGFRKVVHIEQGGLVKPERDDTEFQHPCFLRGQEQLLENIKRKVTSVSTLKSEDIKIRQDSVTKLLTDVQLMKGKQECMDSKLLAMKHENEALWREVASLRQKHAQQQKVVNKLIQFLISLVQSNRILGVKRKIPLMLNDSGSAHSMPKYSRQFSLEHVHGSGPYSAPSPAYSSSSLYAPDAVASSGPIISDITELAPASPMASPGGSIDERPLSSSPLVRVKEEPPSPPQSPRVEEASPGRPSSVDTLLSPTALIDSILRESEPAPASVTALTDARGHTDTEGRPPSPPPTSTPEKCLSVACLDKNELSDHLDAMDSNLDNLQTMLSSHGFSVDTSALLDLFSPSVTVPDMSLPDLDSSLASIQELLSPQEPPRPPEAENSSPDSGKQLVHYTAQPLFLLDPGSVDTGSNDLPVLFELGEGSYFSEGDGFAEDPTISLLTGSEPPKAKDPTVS

O=C(O)Cc1ccccc1
inactive: [1] | [2] | [3] | [4] | [5] | [6] | [7] | [8] | [9] | [10] | [11] | [12] | [13] | [14] | [15] | [16]

N#CN=C(N)N
inactive: [1] | [2] | [4] | [5] | [6] | [7] | [8] | [10] | [17] | [18] | [11] | [12] | [14] | [15]

COP(=O)(OC)O/C(=C\Cl)c1cc(Cl)c(Cl)cc1Cl
active: [2] 47 µM | [5] 100 µM | [7] 153 µM | [8] 100 µM | [10] 35.2 µM | [17] 1.4 µM | [18] 154 µM | [12] 44.3 µM | [14] 26.9 µM | [19] 73.4 µM | [16] 34.9 µM
inactive: [1] | [3] | [4] | [6] | [11] | [13] | [15]

CC1(C)CCC(Cc2ccc(Cl)cc2)C1(O)Cn1cncn1 (stereo not drawn)
active: [9] 24.2 µM | [17] 2.43 µM | [14] 9.3 µM
inactive: [1] | [2] | [3] | [4] | [5] | [6] | [7] | [10] | [18] | [11] | [12] | [13] | [15] | [19] | [16]

CCC(C)c1cccc(C(C)CC)c1O (stereo not drawn)
active: [17] 5.61 µM
inactive: [1] | [2] | [3] | [4] | [5] | [6] | [7] | [8] | [10] | [18] | [11] | [12] | [14] | [15] | [19] | [16]

Nc1ccc(Cl)cc1C(=O)c1ccccc1
active: [8] 25.6 µM | [10] 29.6 µM | [17] 6.6 µM | [11] 15 µM | [19] 21.8 µM
inactive: [1] | [2] | [3] | [4] | [5] | [6] | [7] | [18] | [14] | [15]

CCOP(=S)(OCC)Oc1nc(Cl)c(Cl)cc1Cl
inactive: [3] | [4] | [5] | [6] | [7] | [10] | [18] | [11] | [12] | [15] | [16]
active: [1] 26.4 µM | [2] 27.2 µM | [8] 100 µM | [14] 68.1 µM

COP(=O)(OC)OC
inactive: [1] | [2] | [3] | [4] | [5] | [6] | [7] | [8] | [10] | [18] | [11] | [12] | [13] | [14] | [15] | [19] | [16]

CCOC(=O)CP(=O)(OCC)OCC
active: [5] 0.0931 µM | [17] 100 µM
inactive: [1] | [2] | [3] | [4] | [6] | [7] | [8] | [10] | [18] | [11] | [12] | [13] | [14] | [15] | [16]

ClC1=C(Cl)[C@]2(Cl)[C@@H]3[C@@H](Cl)[C@@H](Cl)C[C@@H]3[C@@]1(Cl)C2(Cl)Cl
inactive: [1] | [2] | [3] | [4] | [5] | [6] | [7] | [9] | [10] | [17] | [18] | [11] | [14] | [15] | [19] | [16]

CC(C)c1ccc(CO)cc1
inactive: [1] | [2] | [3] | [4] | [5] | [6] | [7] | [8] | [10] | [17] | [18] | [11] | [13] | [14] | [15] | [19]

COS(=O)(=O)c1ccc(C)cc1
inactive: [1] | [2] | [3] | [4] | [5] | [6] | [7] | [10] | [18] | [11] | [12] | [13] | [14] | [15] | [16]

COC[C@H](C)N(C(=O)CCl)c1c(C)csc1C
inactive: [1] | [2] | [3] | [4] | [5] | [6] | [7] | [8] | [10] | [18] | [11] | [13] | [14] | [15] | [19] | [16]
active: [17] 30.6 µM

C=C(C)C#N
inactive: [1] | [2] | [3] | [4] | [5] | [6] | [7] | [8] | [9] | [10] | [17] | [11] | [12] | [14] | [15] | [19] | [16]

ClC1(Cl)C2(Cl)C3(Cl)C4(Cl)C(Cl)(Cl)C5(Cl)C3(Cl)C1(Cl)C5(Cl)C24Cl (stereo not drawn)
active: [17] 0.365 µM
inactive: [1] | [2] | [3] | [4] | [5] | [6] | [7] | [8] | [10] | [18] | [12] | [14] | [15] | [16]
